Bioassay records from PubChem BioAssay.
Cycloheximide cs: Cycloheximide Counterscreen for Small Molecule Inhibitors of Shiga Toxin. cell reporter, cycloheximide protein synthesis inhibition counterscreen. max response, %. 300,000 compounds, 12% hits; in the data active means max response mostly above about 13%, no sharp cut-off; inactive means mostly below about 14%; further: read at 38.3 µM for the half of the compounds with a filed dose; 0% is about no effect
Pf growth 96h: Primary qHTS for delayed death inhibitors of the malarial parasite plastid, 96 hour incubation; P. falciparum luciferase reporter growth, 96 h; Potency, µM (series often up to 28.7 µM), for the others: top-dose activity change, negative = inhibition, hits mostly inhibitors; 320,000 compounds, 6.9% hits; further: potency means the concentration at half of the fitted maximal effect; on the % scale 0 is the no-effect control and ±100 the full control effect
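Two parasite generations (96 h, 37 C, 5% CO2) of compound exposure in infected erythrocytes (0.05% parasitemia, 2% hematocrit). Luciferase-reporter P. falciparum; decreased luminescence indicates inhibited growth, aimed at apicoplast-acting delayed death.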
FBPA Giardia inh: qHTS Assay for Inhibitors of Fructose-1,6-bisphosphate Aldolase from Giardia Lamblia | A8B2U2 | purified Giardia FBPA | Potency, µM (highest dose often 59.6 µM), for inactives: top-dose activity, negative = inhibition, actives largely listed as inhibitors | 290,000 compounds, 0.71% hits; further: potency means the concentration at half of the fitted maximal effect; on the % scale 0 is the no-effect control and ±100 the full control effect; nearly all actives have a fitted effect of over 55% in size
Target sequence (A8B2U2 whole entry, looked up): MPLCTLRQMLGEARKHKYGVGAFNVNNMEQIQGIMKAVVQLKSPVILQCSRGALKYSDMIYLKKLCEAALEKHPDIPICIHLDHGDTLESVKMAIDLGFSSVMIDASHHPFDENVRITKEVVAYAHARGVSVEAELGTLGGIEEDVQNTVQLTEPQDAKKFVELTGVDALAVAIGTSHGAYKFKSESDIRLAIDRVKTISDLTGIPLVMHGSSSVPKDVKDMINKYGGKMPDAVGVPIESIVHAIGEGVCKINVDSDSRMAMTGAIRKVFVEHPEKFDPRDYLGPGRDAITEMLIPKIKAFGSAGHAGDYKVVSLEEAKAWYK
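Giardia FBPA (40 nM reagent) was preincubated 10 min at RT with compound (up to 57.5 uM final), then substrate plus GAPDH/TPI/NAD/arsenate coupling system with diaphorase/resazurin was added; resorufin fluorescence (525/598 nm) was read after 20 min.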
Pf growth 48h: Primary qHTS for delayed death inhibitors of the malarial parasite plastid, 48 hour incubation | P. falciparum luciferase growth in erythrocytes, 48 h | Potency, µM (titrated, usually from 28.7 µM), inactives show at the highest dose activity change, negative = inhibition, hits mostly inhibitors | 310,000 compounds, 5.9% hits | AID 504832, 2011; further: potency means the concentration at half of the fitted maximal effect; on the % scale 0 is the no-effect control and ±100 the full control effect
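Luciferase-expressing parasites in RBCs, 2% Hct / 0.1% parasitemia final; RPMI 1640 + 0.5% Albumax; 37 C, 5% CO2, one generation; luminescence read-out, lower signal = inhibition.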
Shiga inhibitor: A qHTS for Small Molecule Inhibitors of Shiga Toxin | Vero cells, Shiga toxin protein synthesis inhibition reporter | inhibition, % at 38.7 µM | 290,000 compounds, 9.2% hits; in the data active means inhibition mostly above about 28%, no sharp cut-off; inactive means mostly below about 43%; further: 0% is about no effect
NS1 function inh: qHTS Assay for Inhibitors of Influenza NS1 Protein Function; 270,000 compounds, 0.4% hits; Potency, µM (doses to about 46.1 µM), for the others: at the highest dose activity, positive = more growth; AID 2326, 2010; calls by dose curve; further: potency means the concentration at half of the fitted maximal effect; actives are rising curves; nearly all actives have a fitted effect of over 50% in size
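Read-out: OD600 growth recovery of NS1-expressing budding yeast. Cells grown overnight at 30C in -URA glucose medium, washed, resuspended and diluted 1:100 in 2% galactose assay medium, pH 6.0. Same strain lacking NS1 served as positive control.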
* hit, by the source's call; ! = not active in a repeat; [ ] = another dose, or the depositor's remark. Hits are enriched below; roughly 21% of the tested compounds scored in any of these assays. Unless noted, the call rests on the fitted dose curve; in most records, active means well fitted curve in the direction sought with a large enough effect; inconclusive means small, poorly fitted or top-dose-only effect, or another doubt; inactive means no such curve, though single readings can be large; an effect the other way counts as inactive or inconclusive.

For CCC(=O)Nc1ccc(C(=O)c2ccccc2)cc1 the results were Cycloheximide cs 20.1*, Pf growth 96h 5.4%, FBPA Giardia inh 1.8%, Pf growth 48h 32.2%, Shiga inhibitor 34.7 and NS1 function inh -53.0%.
CCOc1ccccc1OCC(=O)NCc1ccco1 was read as Cycloheximide cs -3.5, Pf growth 96h inconclusive, FBPA Giardia inh -1.5%, Pf growth 48h -5.6%, Shiga inhibitor -8.5 and NS1 function inh -15.4%.
`N#Cc1ccc(C[C@H](C(=O)O)N2C(=O)c3ccc(C(=O)O)cc3C2=O)cc1` gave Cycloheximide cs -5.5, Pf growth 96h 1.9%, FBPA Giardia inh 7.1%, Pf growth 48h 6.4% and Shiga inhibitor -3.4.
Screening OC(CNCc1ccco1)Cn1c2ccc(Br)cc2c2cc(Br)ccc21 (stereo not given) returned Cycloheximide cs -4.3, Pf growth 96h 0.294µM*, FBPA Giardia inh -0.9%, Shiga inhibitor 10.1 and NS1 function inh 6.8%.
Screening CN(C)CCCc1c[nH]c2ccccc12 returned NS1 function inh 1.8%.
For COc1ccc2[nH]c(C(=O)NCCc3ccccc3)cc2c1 the results were Cycloheximide cs 32.1*, Pf growth 96h 44.3%, FBPA Giardia inh -0.9%, Pf growth 48h 109.4%, Shiga inhibitor 85.2* and NS1 function inh -11.7%.
`CCC(=O)Nc1ccc(C2C(=O)c3ccccc3C2=O)cc1` gave Cycloheximide cs 25.4*, Pf growth 96h 105.4%, FBPA Giardia inh -15.7%, Pf growth 48h 39.4%, Shiga inhibitor 35.3 and NS1 function inh inconclusive.
For CCOc1ccc(S(=O)(=O)N2CCCCC2)cc1NC(=O)CCc1ccc(OC)cc1 the results were Pf growth 96h 10.4µM* and Pf growth 48h 13.1µM*.
`CC(C)C(=O)N1CCN(c2nc3ccc(Cl)cc3s2)CC1` gave Cycloheximide cs 35.9*, Pf growth 96h 79.1%, Pf growth 48h 96.4%, Shiga inhibitor 62.4* and NS1 function inh -16.0%.
`CC(C(=O)O)n1nc(-c2ccccc2)c2ccccc21` (stereo not given) gave Cycloheximide cs -0.9, Pf growth 96h -0.5%, FBPA Giardia inh 5.2%, Pf growth 48h 2.7%, Shiga inhibitor -7.7 and NS1 function inh -5.0%.
`Cc1ccc(S(=O)(=O)N2CC(O)C[C@H]2C(=O)OCC(=O)Nc2ccc(N3CCCCC3)cc2)cc1C` (stereo not given in full) gave Pf growth 96h 26.1% and Pf growth 48h 62.1%.
COC(=O)c1sccc1-c1ccc(/C=N/OC(=O)c2cccs2)o1 was read as Cycloheximide cs -0.9, Pf growth 96h 57.7%, FBPA Giardia inh -8.3%, Pf growth 48h inconclusive, Shiga inhibitor -6.7 and NS1 function inh -6.0%.
`COc1ccc(NC(=O)NC2CCCc3ccccc32)cc1OC` (stereo not given) gave Cycloheximide cs 33.5*, Pf growth 96h -22.5%, Pf growth 48h 137.3%, Shiga inhibitor 31.0* and NS1 function inh -4.7%.
`CC(OC(=O)c1ccc(F)c(S(=O)(=O)N2CCOCC2)c1)C(=O)NCC1CCCCC1` (stereo not given) gave Pf growth 96h inconclusive and Pf growth 48h -21.0%.
O=C(CSc1ncn[nH]1)N1N=C2/C(=C/c3ccccc3)CCCC2C1c1ccccc1 (stereo not given) was read as Cycloheximide cs 0.1, Pf growth 96h 7.38µM*, FBPA Giardia inh -1.0%, Pf growth 48h inconclusive, Shiga inhibitor -26.4 and NS1 function inh 13.2%.
For COc1ccc(CC(=O)NNC(=O)CSc2nc(C)c(C)c(=O)[nH]2)cc1 the results were Cycloheximide cs -3.8, Pf growth 96h inconclusive, FBPA Giardia inh -18.7%, Pf growth 48h 9.8% and Shiga inhibitor -17.4.
NC(N)=NCCCC(NC(=O)c1ccccc1)C(=O)Nc1ccc([N+](=O)[O-])cc1 (stereo not given) was read as Pf growth 96h 9.28µM* and Pf growth 48h inconclusive.
`COc1cc(OC)c2ccc(=O)oc2c1C(CC(=O)N1CCCC1)c1ccc(N(C)C)cc1` (stereo not given) gave Cycloheximide cs 22.4*!, Pf growth 96h inconclusive, FBPA Giardia inh 4.4%, Pf growth 48h inconclusive, Shiga inhibitor 30.2 and NS1 function inh -27.0%.
Screening O=C1Nc2ccccc2/C1=N/c1sc2c(c1C(=O)NCCc1ccccc1)CCCC2 returned Cycloheximide cs 34.1, Pf growth 96h 130.8%, FBPA Giardia inh -21.2%, Pf growth 48h inconclusive, Shiga inhibitor 39.1* and NS1 function inh -5.1%.
O=C(NC1CCCC1)C(c1ccncc1)N(Cc1ccccc1)C(=O)c1ccc(-c2ccccc2)[nH]1 (stereo not given) was read as Cycloheximide cs 13.3*, Pf growth 96h inconclusive, FBPA Giardia inh -6.7%, Pf growth 48h inconclusive, Shiga inhibitor 27.3 and NS1 function inh 2.2%.
`Cc1ccc([N+](=O)[O-])cc1NC(=O)CSc1nncc2ccccc12` gave Cycloheximide cs 2.6, Pf growth 96h -94.0%, Pf growth 48h -6.7%, Shiga inhibitor -4.5 and NS1 function inh 3.1%.
`O=C(Cc1ccccc1)NNC(=O)C1CC=CCC1` (stereo not given) gave Cycloheximide cs -7.2, Pf growth 96h -22.7%, FBPA Giardia inh 2.0%, Pf growth 48h 12.3%, Shiga inhibitor -12.9 and NS1 function inh 10.3%.
`CC[C@H](C)[C@H](NC(=O)[C@H](Cc1ccc(O)cc1)NC(=O)[C@H](Cc1cnc[nH]1)NC(=O)[C@H](CCCNC(=N)N)NC(=O)[C@H](CC(C)C)NC(=O)[C@H](C)NC(=O)[C@H](CO)NC(=O)[C@H](Cc1ccc(O)cc1)NC(=O)[C@H](Cc1ccc(O)cc1)NC(=O)[C@H](CCCNC(=N)N)NC(=O)[C@H](C)NC(=O)[C@H](CCSC)NC(=O)[C@H](CC(=O)O)NC(=O)[C@H](CCC(=O)O)NC(=O)[C@H](C)NC(=O)[C@@H]1CCCN1C(=O)[C@H](C)NC(=O)[C@H](CC(=O)O)NC(=O)[C@H](CCC(=O)O)NC(=O)CNC(=O)[C@@H]1CCCN1C(=O)[C@H](CC(N)=O)NC(=O)[C@H](CC(=O)O)NC(=O)[C@@H]1CCCN1C(=O)[C@H](CCCCN)NC(=O)[C@H](CO)NC(=O)[C@@H]1CCCN1C(=O)[C@@H](N)Cc1ccc(O)cc1)C(=O)N[C@@H](CC(N)=O)C(=O)N[C@@H](CC(C)C)C(=O)N[C@H](C(=O)N[C@H](C(=O)N[C@@H](CCCNC(=N)N)C(=O)N[C@@H](CCC(N)=O)C(=O)N[C@@H](CCCNC(=N)N)C(=O)N[C@@H](Cc1ccc(O)cc1)C(N)=O)[C@@H](C)O)[C@@H](C)CC` gave Cycloheximide cs -2.3, FBPA Giardia inh 0.2% and Shiga inhibitor -5.6.
For CC1CCN(C(=O)Cn2nnc(-c3cccs3)n2)CC1 the results were Cycloheximide cs 38.9*, Pf growth 96h inconclusive, FBPA Giardia inh 0.0%, Pf growth 48h 202.4%, Shiga inhibitor 68.3* and NS1 function inh -1.2%.
`CC(C)(C)c1ccc(OCc2cnc(Cl)s2)cc1` gave Cycloheximide cs 34.6*, Pf growth 96h 4.5%, FBPA Giardia inh -3.8%, Pf growth 48h 25.2%, Shiga inhibitor 75.1* and NS1 function inh 0.2%.
For CC(C)Cn1nc(NS(=O)(=O)c2ccccc2)c2cc3ccccc3nc21 the results were Cycloheximide cs -1.4, Pf growth 96h inconclusive, FBPA Giardia inh 12.7%, Pf growth 48h 26.4%, Shiga inhibitor 69.5 and NS1 function inh -1.8%.
Screening NC(=S)N=Nc1c(O)[nH]c2cc(F)c(F)cc12 returned Cycloheximide cs -2.6, Pf growth 96h 9.28µM*, FBPA Giardia inh -14.5%, Pf growth 48h inconclusive, Shiga inhibitor -2.5 and NS1 function inh 10.1%.
`Clc1ccc(-n2cccc2CN2CCc3c([nH]c4ccccc34)C2c2ccccn2)nc1` (stereo not given) gave Cycloheximide cs -0.9, Pf growth 96h 10.4µM*, FBPA Giardia inh -24.9%, Pf growth 48h 9.28µM*, Shiga inhibitor 1.9 and NS1 function inh 2.1%.
CCn1c2ccccc2c2cc(NC(=O)C(C)OC(=O)c3ccc(NC(=O)CC#N)cc3)ccc21 (stereo not given) was read as Pf growth 96h inconclusive and Pf growth 48h 11.7µM*.
